According to PMC7862700, “An all-to-all approach to the identification of sequence-specific readers for epigenetic DNA modifications on cytosine”:

molecular target: T1, ERF (Homo sapiens, UniProt P50548 1-548); assay: DAPPL (digital affinity profiling via proximity ligation, sequencing); 10 mM Tris-HCl pH 7.5, 50 mM NaCl, 1 mM DTT, 4% glycerol, room temperature, 30 min; GST-TFs on glutathione beads, 16-mer random dsDNA library, 0.1% formaldehyde crosslink after washing; high values mean tight binding; conditions: protein: recombinant; tags: N-terminal GST; dsDNA, one strand shown
T1 sequence: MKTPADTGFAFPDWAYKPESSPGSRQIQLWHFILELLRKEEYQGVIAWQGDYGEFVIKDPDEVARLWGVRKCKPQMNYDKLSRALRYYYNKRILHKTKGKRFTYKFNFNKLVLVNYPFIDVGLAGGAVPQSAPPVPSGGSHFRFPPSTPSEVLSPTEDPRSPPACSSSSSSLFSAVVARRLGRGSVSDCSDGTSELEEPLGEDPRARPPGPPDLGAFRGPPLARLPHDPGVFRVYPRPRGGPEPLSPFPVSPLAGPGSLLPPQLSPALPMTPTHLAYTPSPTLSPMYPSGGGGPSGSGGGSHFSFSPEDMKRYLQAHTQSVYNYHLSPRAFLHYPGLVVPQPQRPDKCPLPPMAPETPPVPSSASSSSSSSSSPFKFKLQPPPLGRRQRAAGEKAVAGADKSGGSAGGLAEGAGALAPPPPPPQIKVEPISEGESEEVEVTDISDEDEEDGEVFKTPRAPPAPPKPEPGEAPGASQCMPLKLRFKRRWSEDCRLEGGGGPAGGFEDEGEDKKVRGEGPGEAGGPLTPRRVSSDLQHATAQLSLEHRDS
Outline: (§1)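 Pools were built from human transcription factors expressed in yeast as GST fusions, captured on glutathione beads and DNA-barcoded, along with a tag-only sample. Incubation with 200 nmole of a 16-mer random double-stranded DNA library lasted 30 min at room temperature in Tris/NaCl/DTT/glycerol buffer, and was followed by washing, 0.1% formaldehyde crosslinking, proximity ligation, PCR amplification and Illumina NextSeq500 sequencing. Binding signal is the quotient of each hexamer's read frequency for a factor and its frequency for the tag-only sample.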

| Sequence | binding signal |
| --- | --- |
| GGTCTA | 1.07 fold enrichment (6-mer frequency, TF over GST control) |
| CACCAT | 1.12 fold enrichment (6-mer frequency, TF over GST control) |
| TGACGC | 1.34 fold enrichment (6-mer frequency, TF over GST control) |
| CGCACT | 1.21 fold enrichment (6-mer frequency, TF over GST control) |
| TTGGCC | 1.08 fold enrichment (6-mer frequency, TF over GST control) |
| CTATGT | 1.08 fold enrichment (6-mer frequency, TF over GST control) |
| GGAAGC | 1.43 fold enrichment (6-mer frequency, TF over GST control) |
| ACCCAC | 1.2 fold enrichment (6-mer frequency, TF over GST control) |
| GGCTTG | 1.01 fold enrichment (6-mer frequency, TF over GST control) |
| TGAACC | 1.08 fold enrichment (6-mer frequency, TF over GST control) |
| CCACAT | 1.28 fold enrichment (6-mer frequency, TF over GST control) |
| AAGTCA | 1.2 fold enrichment (6-mer frequency, TF over GST control) |
| CGTTAT | 1.17 fold enrichment (6-mer frequency, TF over GST control) |
| CACCCG | 1.25 fold enrichment (6-mer frequency, TF over GST control) |
| ACCCGG | 1.48 fold enrichment (6-mer frequency, TF over GST control) |
| ACCGCT | 1.21 fold enrichment (6-mer frequency, TF over GST control) |
| TGCACG | 1.11 fold enrichment (6-mer frequency, TF over GST control) |
| TGCTGA | 1.03 fold enrichment (6-mer frequency, TF over GST control) |
| TCATGG | 1.07 fold enrichment (6-mer frequency, TF over GST control) |
| CCCACC | 1.16 fold enrichment (6-mer frequency, TF over GST control) |

| Sequence | binding signal |
| --- | --- |
| GCGGAA | 1.19 fold enrichment (6-mer frequency, TF over GST control) |
| TCAATG | 1.11 fold enrichment (6-mer frequency, TF over GST control) |
| ACCGCC | 1.21 fold enrichment (6-mer frequency, TF over GST control) |
| GTTTTG | 1.25 fold enrichment (6-mer frequency, TF over GST control) |
| GTTTCA | 1.35 fold enrichment (6-mer frequency, TF over GST control) |
| ACCCCC | 1.08 fold enrichment (6-mer frequency, TF over GST control) |
| CGGTTT | 1.23 fold enrichment (6-mer frequency, TF over GST control) |
| CGGAAA | 1.77 fold enrichment (6-mer frequency, TF over GST control) |
| GTAATG | 1.12 fold enrichment (6-mer frequency, TF over GST control) |
| CCTTGT | 1.29 fold enrichment (6-mer frequency, TF over GST control) |
| TGCAAT | 1.14 fold enrichment (6-mer frequency, TF over GST control) |
| TTGTTG | 1.13 fold enrichment (6-mer frequency, TF over GST control) |
| ATCACA | 1.04 fold enrichment (6-mer frequency, TF over GST control) |
| GGTGTT | 1.14 fold enrichment (6-mer frequency, TF over GST control) |
| GTGTTT | 1.12 fold enrichment (6-mer frequency, TF over GST control) |
| CCAACA | 1.05 fold enrichment (6-mer frequency, TF over GST control) |
| TGTCCA | 1.09 fold enrichment (6-mer frequency, TF over GST control) |
| CTGCAC | 1.11 fold enrichment (6-mer frequency, TF over GST control) |
| TTGGGC | 1.12 fold enrichment (6-mer frequency, TF over GST control) |

molecular target: T2, ETV3L (Homo sapiens, UniProt Q6ZN32 1-361); assay: as above; conditions: protein: recombinant; tags: N-terminal GST; dsDNA, one strand shown
T2 sequence: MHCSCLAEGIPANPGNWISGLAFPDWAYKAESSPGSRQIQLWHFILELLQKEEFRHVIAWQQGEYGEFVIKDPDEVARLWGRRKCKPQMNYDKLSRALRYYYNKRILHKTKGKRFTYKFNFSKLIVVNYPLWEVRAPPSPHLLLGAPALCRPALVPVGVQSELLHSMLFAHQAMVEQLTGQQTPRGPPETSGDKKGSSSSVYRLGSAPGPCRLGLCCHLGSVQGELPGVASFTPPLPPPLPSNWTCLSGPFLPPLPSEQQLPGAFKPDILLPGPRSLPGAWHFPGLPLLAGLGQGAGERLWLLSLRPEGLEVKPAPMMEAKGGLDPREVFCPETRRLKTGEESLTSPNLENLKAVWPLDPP
Outline: as §1

| Sequence | binding signal |
| --- | --- |
| GGTCTA | 1.11 fold enrichment (6-mer frequency, TF over GST control) |
| CACCAT | 1.16 fold enrichment (6-mer frequency, TF over GST control) |
| TGACGC | 1.24 fold enrichment (6-mer frequency, TF over GST control) |
| CGCACT | 1.29 fold enrichment (6-mer frequency, TF over GST control) |
| TTGGCC | 1.09 fold enrichment (6-mer frequency, TF over GST control) |
| CTATGT | 1.06 fold enrichment (6-mer frequency, TF over GST control) |
| GGAAGC | 1.5 fold enrichment (6-mer frequency, TF over GST control) |
| ACCCAC | 1.02 fold enrichment (6-mer frequency, TF over GST control) |
| TGAACC | 1.2 fold enrichment (6-mer frequency, TF over GST control) |
| CCACAT | 1.15 fold enrichment (6-mer frequency, TF over GST control) |
| AAGTCA | 1.19 fold enrichment (6-mer frequency, TF over GST control) |
| CGTTAT | 1.2 fold enrichment (6-mer frequency, TF over GST control) |
| CACCCG | 1.32 fold enrichment (6-mer frequency, TF over GST control) |
| ACCCGG | 1.69 fold enrichment (6-mer frequency, TF over GST control) |
| ACCGCT | 1.12 fold enrichment (6-mer frequency, TF over GST control) |
| TGCACG | 1.1 fold enrichment (6-mer frequency, TF over GST control) |
| TGCTGA | 1.05 fold enrichment (6-mer frequency, TF over GST control) |
| TCATGG | 1.05 fold enrichment (6-mer frequency, TF over GST control) |
| CCCACC | 1.05 fold enrichment (6-mer frequency, TF over GST control) |

| Sequence | binding signal |
| --- | --- |
| GCGGAA | 1.29 fold enrichment (6-mer frequency, TF over GST control) |
| TCAATG | 1.05 fold enrichment (6-mer frequency, TF over GST control) |
| ACCGCC | 1.25 fold enrichment (6-mer frequency, TF over GST control) |
| GTTTTG | 1.16 fold enrichment (6-mer frequency, TF over GST control) |
| GTTTCA | 1.35 fold enrichment (6-mer frequency, TF over GST control) |
| ACCCCC | 1.16 fold enrichment (6-mer frequency, TF over GST control) |
| CGGTTT | 1.14 fold enrichment (6-mer frequency, TF over GST control) |
| CGGAAA | 2.05 fold enrichment (6-mer frequency, TF over GST control) |
| GTAATG | 1.11 fold enrichment (6-mer frequency, TF over GST control) |
| CCTTGT | 1.05 fold enrichment (6-mer frequency, TF over GST control) |
| TGCAAT | 1.12 fold enrichment (6-mer frequency, TF over GST control) |
| TTGTTG | 1.21 fold enrichment (6-mer frequency, TF over GST control) |
| ATCACA | 1.05 fold enrichment (6-mer frequency, TF over GST control) |
| GGTGTT | 1.07 fold enrichment (6-mer frequency, TF over GST control) |
| GTGTTT | 1.18 fold enrichment (6-mer frequency, TF over GST control) |
| CCAACA | 1.01 fold enrichment (6-mer frequency, TF over GST control) |
| TGTCCA | 1.2 fold enrichment (6-mer frequency, TF over GST control) |
| CTGCAC | 1.16 fold enrichment (6-mer frequency, TF over GST control) |
| TTGGGC | 1.22 fold enrichment (6-mer frequency, TF over GST control) |

molecular target: T3, ETS2 (Homo sapiens, UniProt P15036 1-469); assay: as above; conditions: protein: recombinant; tags: N-terminal GST; dsDNA, one strand shown
T3 sequence: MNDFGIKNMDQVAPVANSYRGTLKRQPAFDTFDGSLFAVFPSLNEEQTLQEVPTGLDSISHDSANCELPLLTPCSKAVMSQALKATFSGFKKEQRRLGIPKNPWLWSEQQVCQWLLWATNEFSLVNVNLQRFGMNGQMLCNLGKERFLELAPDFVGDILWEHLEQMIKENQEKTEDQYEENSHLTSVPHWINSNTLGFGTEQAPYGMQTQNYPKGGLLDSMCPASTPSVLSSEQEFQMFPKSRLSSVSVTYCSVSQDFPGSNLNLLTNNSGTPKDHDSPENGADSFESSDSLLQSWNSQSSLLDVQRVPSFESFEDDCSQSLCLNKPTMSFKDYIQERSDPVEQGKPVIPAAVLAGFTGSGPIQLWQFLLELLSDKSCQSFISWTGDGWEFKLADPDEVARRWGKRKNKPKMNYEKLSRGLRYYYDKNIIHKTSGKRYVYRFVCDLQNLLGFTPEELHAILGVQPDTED
Outline: as §1

| Sequence | binding signal |
| --- | --- |
| GGTCTA | 1.05 fold enrichment (6-mer frequency, TF over GST control) |
| CACCAT | 1.08 fold enrichment (6-mer frequency, TF over GST control) |
| TGACGC | 1.12 fold enrichment (6-mer frequency, TF over GST control) |
| CGCACT | 1.18 fold enrichment (6-mer frequency, TF over GST control) |
| TTGGCC | 1.01 fold enrichment (6-mer frequency, TF over GST control) |
| CTATGT | 1.16 fold enrichment (6-mer frequency, TF over GST control) |
| GGAAGC | 1.6 fold enrichment (6-mer frequency, TF over GST control) |
| ACCCAC | 1.15 fold enrichment (6-mer frequency, TF over GST control) |
| GGCTTG | 1.06 fold enrichment (6-mer frequency, TF over GST control) |
| TGAACC | 1.24 fold enrichment (6-mer frequency, TF over GST control) |
| CCACAT | 1.2 fold enrichment (6-mer frequency, TF over GST control) |
| AAGTCA | 1.21 fold enrichment (6-mer frequency, TF over GST control) |
| CGTTAT | 1.15 fold enrichment (6-mer frequency, TF over GST control) |
| CACCCG | 1.19 fold enrichment (6-mer frequency, TF over GST control) |
| ACCCGG | 1.79 fold enrichment (6-mer frequency, TF over GST control) |
| ACCGCT | 1.1 fold enrichment (6-mer frequency, TF over GST control) |
| TGCACG | 1.15 fold enrichment (6-mer frequency, TF over GST control) |
| TGCTGA | 1.11 fold enrichment (6-mer frequency, TF over GST control) |

| Sequence | binding signal |
| --- | --- |
| TCATGG | 1.1 fold enrichment (6-mer frequency, TF over GST control) |
| CCCACC | 1.02 fold enrichment (6-mer frequency, TF over GST control) |
| GCGGAA | 1.42 fold enrichment (6-mer frequency, TF over GST control) |
| TCAATG | 1.06 fold enrichment (6-mer frequency, TF over GST control) |
| ACCGCC | 1.24 fold enrichment (6-mer frequency, TF over GST control) |
| TCAGCA | 1.05 fold enrichment (6-mer frequency, TF over GST control) |
| GTTTTG | 1.1 fold enrichment (6-mer frequency, TF over GST control) |
| GTTTCA | 1.34 fold enrichment (6-mer frequency, TF over GST control) |
| ACCCCC | 1.15 fold enrichment (6-mer frequency, TF over GST control) |
| CGGTTT | 1.2 fold enrichment (6-mer frequency, TF over GST control) |
| CGGAAA | 2.07 fold enrichment (6-mer frequency, TF over GST control) |
| GTAATG | 1.07 fold enrichment (6-mer frequency, TF over GST control) |
| CCTTGT | 1.26 fold enrichment (6-mer frequency, TF over GST control) |
| TGCAAT | 1.15 fold enrichment (6-mer frequency, TF over GST control) |
| TTGTTG | 1.1 fold enrichment (6-mer frequency, TF over GST control) |
| ATCACA | 1.09 fold enrichment (6-mer frequency, TF over GST control) |
| GGTGTT | 1.08 fold enrichment (6-mer frequency, TF over GST control) |
